Results: PubChem BioAssay (NCI)
The panel holds about 83,000 compounds, 20% with a hit somewhere; the sample as a whole holds those more often.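 In brief: 96-well plates, 48 h treatment, single concentration, percent growth endpoint.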 Active and inactive are the calls of the source. The calls were made as follows: active = growth percent below 10; inactive = the rest.

What was measured:
Test in all cases: NCI-60 one-dose screen, 48 h (100 = growth as untreated, 0 = no growth, -100 = all killed)
Conditions in all cases: 10 µM unless noted
RPMI-8226 leukemia = test system: RPMI-8226 leukemia
OVCAR-8 ovarian = test system: OVCAR-8 ovarian
OVCAR-5 ovarian = test system: OVCAR-5 ovarian
OVCAR-4 ovarian = test system: OVCAR-4 ovarian
SK-OV-3 ovarian = test system: SK-OV-3 ovarian
IGROV1 ovarian = test system: IGROV1 ovarian
OVCAR-3 ovarian = test system: OVCAR-3 ovarian
HS 578T breast = test system: HS 578T breast
NCI/ADR-RES ovarian = test system: NCI/ADR-RES ovarian
T-47D breast = test system: T-47D breast
BT-549 breast = test system: BT-549 breast
MDA-MB-435 melanoma = test system: MDA-MB-435 melanoma
SW-620 colon = test system: SW-620 colon
MCF7 breast = test system: MCF7 breast
HCT-116 colon = test system: HCT-116 colon
HCC-2998 colon = test system: HCC-2998 colon
KM12 colon = test system: KM12 colon
SR leukemia = test system: SR leukemia

Measured: growth

CCC(c1ccc(O)cc1)C(CC)c1ccc(O)c(F)c1 (stereo unspecified)
inactive: RPMI-8226 leukemia 63.7% | OVCAR-8 ovarian 98.4% | OVCAR-5 ovarian 93.5% | OVCAR-4 ovarian 75.3% | SK-OV-3 ovarian 99% | IGROV1 ovarian 83% | OVCAR-3 ovarian 85.3% | HS 578T breast 73.9% | NCI/ADR-RES ovarian 81.8% | T-47D breast 65.8% | BT-549 breast 92.9% | MDA-MB-435 melanoma 75.1% | SW-620 colon 93.7% | MCF7 breast 103% | HCT-116 colon 59% | HCC-2998 colon 96.4% | KM12 colon 82.6%

CCCCCCCCCCCCCCCCCCNC(=O)[C@H]1CSC(c2ccc(OC)c(F)c2)N1 (stereo partly specified)
inactive: OVCAR-4 ovarian 76.9% | SK-OV-3 ovarian 88.1% | IGROV1 ovarian 30.2% | HS 578T breast 32.6%
active: SR leukemia -30.9% | OVCAR-8 ovarian -22.8% | OVCAR-5 ovarian -13.3% | OVCAR-3 ovarian -3.45% | NCI/ADR-RES ovarian -36.8% | T-47D breast -62.5% | BT-549 breast -60.2% | MDA-MB-435 melanoma -83% | SW-620 colon -60.2% | MCF7 breast -67.9% | HCT-116 colon -72.7% | HCC-2998 colon -57.5% | KM12 colon -50.2%

CCCNc1nc(SC)nc(-c2cccc(N)c2)c1C#N
inactive: RPMI-8226 leukemia 103% | OVCAR-8 ovarian 99.1% | OVCAR-5 ovarian 101% | OVCAR-4 ovarian 92.4% | SK-OV-3 ovarian 93.7% | IGROV1 ovarian 92.2% | OVCAR-3 ovarian 110% | HS 578T breast 93.1% | NCI/ADR-RES ovarian 101% | T-47D breast 86.2% | BT-549 breast 97.7% | MDA-MB-435 melanoma 103% | SW-620 colon 98.7% | MCF7 breast 89.1% | HCT-116 colon 96.3% | HCC-2998 colon 108% | KM12 colon 101%

CN1C2CCC1/C(=C\c1ccc(Cl)cc1)C1=C2[C@@H](c2ccc(Cl)cc2)C(C#N)=C(N)O1 (stereo partly specified)
inactive: RPMI-8226 leukemia 62.6% | OVCAR-8 ovarian 93.3% | OVCAR-5 ovarian 84.5% | OVCAR-4 ovarian 75.6% | SK-OV-3 ovarian 94.8% | IGROV1 ovarian 79.1% | OVCAR-3 ovarian 92.5% | HS 578T breast 95.1% | NCI/ADR-RES ovarian 95.8% | T-47D breast 81.7% | BT-549 breast 97.5% | MDA-MB-435 melanoma 91.5% | SW-620 colon 94.3% | MCF7 breast 66% | HCT-116 colon 63.7% | HCC-2998 colon 104% | KM12 colon 95%

COc1ccc(C2Nc3ccccc3-n3cccc32)cc1 (stereo unspecified)
inactive: RPMI-8226 leukemia 89.4% | OVCAR-8 ovarian 96.6% | OVCAR-5 ovarian 84.9% | OVCAR-4 ovarian 93.6% | SK-OV-3 ovarian 99.9% | IGROV1 ovarian 71.3% | OVCAR-3 ovarian 96.1% | HS 578T breast 93.2% | NCI/ADR-RES ovarian 89.9% | T-47D breast 84.2% | BT-549 breast 97.1% | MDA-MB-435 melanoma 103% | SW-620 colon 100% | MCF7 breast 95.7% | HCT-116 colon 94% | HCC-2998 colon 103% | KM12 colon 98.7%

N=c1c2ccccc2nc2n1CCCCC2
inactive: RPMI-8226 leukemia 105% | OVCAR-8 ovarian 114% | OVCAR-5 ovarian 96.1% | OVCAR-4 ovarian 107% | SK-OV-3 ovarian 112% | IGROV1 ovarian 106% | OVCAR-3 ovarian 116% | HS 578T breast 95.4% | NCI/ADR-RES ovarian 105% | T-47D breast 111% | BT-549 breast 117% | MDA-MB-435 melanoma 103% | SW-620 colon 110% | MCF7 breast 99.4% | HCT-116 colon 109% | KM12 colon 112%

CSc1nc(NCCCNc2ccnc3cc(Cl)ccc23)cc(-c2ccccc2)n1
active: RPMI-8226 leukemia 7.4% | MCF7 breast 6.05% | HCC-2998 colon -59.6%
inactive: OVCAR-8 ovarian 81.7% | OVCAR-5 ovarian 95% | OVCAR-4 ovarian 66.6% | SK-OV-3 ovarian 82.3% | IGROV1 ovarian 67% | OVCAR-3 ovarian 72.3% | HS 578T breast 65% | NCI/ADR-RES ovarian 67.5% | T-47D breast 66.3% | BT-549 breast 86.9% | MDA-MB-435 melanoma 55.4% | SW-620 colon 72% | HCT-116 colon 43.1% | KM12 colon 68.3%

Nc1nc(-c2ccc(F)cc2)cc(-c2cnn(-c3ccccc3)n2)n1
inactive: RPMI-8226 leukemia 105% | OVCAR-8 ovarian 100% | OVCAR-5 ovarian 110% | OVCAR-4 ovarian 111% | SK-OV-3 ovarian 102% | IGROV1 ovarian 83.8% | OVCAR-3 ovarian 105% | HS 578T breast 106% | NCI/ADR-RES ovarian 106% | T-47D breast 87.1% | BT-549 breast 119% | MDA-MB-435 melanoma 106% | SW-620 colon 99.3% | MCF7 breast 79.9% | HCT-116 colon 106% | HCC-2998 colon 111% | KM12 colon 100%

CCN(CC)CCCCNc1ccc(NCCCCN(CC)CC)c2c1C(=O)c1ccccc1C2=O
active: SW-620 colon -7.96% | HCT-116 colon -58.4%
inactive: RPMI-8226 leukemia 47.8% | OVCAR-8 ovarian 72.9% | OVCAR-5 ovarian 114% | OVCAR-4 ovarian 84.1% | SK-OV-3 ovarian 122% | IGROV1 ovarian 71.8% | OVCAR-3 ovarian 91.5% | HS 578T breast 101% | NCI/ADR-RES ovarian 83.4% | T-47D breast 122% | BT-549 breast 95.6% | MDA-MB-435 melanoma 56% | MCF7 breast 79.1% | KM12 colon 26.9%
